CYP2C9 act = human CYP2C9 activators, primary screen, biochemical, luminescence; AID 1024, 2008; activation factor at 5 µM; 1.4% of 96,000 active; recombinant CYP2C9, luciferin-H conversion; hits give high values; factor 1 = untreated enzyme, 0 = blocked; Cytochrome P450 2C9 (Homo sapiens), P11712;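 active = activation factor of 2 or more for CYP2C9 at a 5 µM dose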
Target sequence (P11712 whole entry, looked up): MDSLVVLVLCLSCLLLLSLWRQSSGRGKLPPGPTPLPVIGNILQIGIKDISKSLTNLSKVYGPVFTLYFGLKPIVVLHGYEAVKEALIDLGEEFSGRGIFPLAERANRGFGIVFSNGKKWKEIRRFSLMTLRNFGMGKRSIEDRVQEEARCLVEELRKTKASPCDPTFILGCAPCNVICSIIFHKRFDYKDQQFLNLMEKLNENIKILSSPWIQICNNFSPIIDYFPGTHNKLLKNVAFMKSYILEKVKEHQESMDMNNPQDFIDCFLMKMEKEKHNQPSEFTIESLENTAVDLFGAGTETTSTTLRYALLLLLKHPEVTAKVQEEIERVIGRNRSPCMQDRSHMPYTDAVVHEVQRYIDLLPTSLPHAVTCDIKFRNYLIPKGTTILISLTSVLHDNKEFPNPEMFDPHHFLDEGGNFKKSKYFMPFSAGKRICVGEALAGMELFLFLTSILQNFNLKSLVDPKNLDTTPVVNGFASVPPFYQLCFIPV
PLAP act = PLAP enzyme activators, biochemical, luminescence, HTS. AID 696, 2007. Alkaline phosphatase, placental type (Homo sapiens), P05187. 1.2% of 96,000 active. purified PLAP enzyme, luminescent substrate read-out; hits give high values. activation fold at 20 µM; in the data active = activation fold above about 2
CYP2C19 inhib = blockers of cytochrome P450 2C19 activity – biochemical, luminescence, ADME assay, primary screen; P33261; AID 778, 2007; 21% of 96,000 active; inhibition, % at 5 µM; CYP2C19 Supersomes, luciferin-H EGE luminescence, 30 min;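 active = CYP2C19 inhibition above a set limit at 5 µM in the primary screen, cut at about 50% in these data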
CYP2C9 inh = blockers of cytochrome P450 2C9 activity – biochemical, luminescence, ADME assay, primary screen. 20% of 96,000 active. inhibition, % at 5 µM. CYP2C9 Supersomes, luciferin-H conversion. P11712. AID 777, 2007;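 active = blocking of liver enzyme CYP2C9 beyond about 50% at 5 µM, limit read from the data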
CYP2C19 activ = human CYP2C19 activators, primary screen, biochemical, luminescence. recombinant CYP2C19, luciferin-H EGE luminescence; hits give high values; 0 = fully inhibited enzyme, 1 = untreated enzyme. AID 1025, 2008. 96,000 tested, under 10 active. Cytochrome P450 2C19 (Homo sapiens), P33261. activation factor at 5 µM;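 active = activation factor of at least 2 at 5 µM in the primary screen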
Each line names hits and unclear results; the compound was inactive in the other large screens. Only some compounds are listed: those with a hit (about 31% of all), similar ones and a draw of the others.

COc1ccc(S(=O)(=O)Cc2ccc(C(=O)NCc3cccs3)o2)cc1	CYP2C9 inh 60.3
O=C(Nc1cccc(C(F)(F)F)c1)c1ccc(Cn2cc(Br)cn2)o1	CYP2C19 inhib 85, CYP2C9 inh 69
CCOC(=O)CSc1snnc1-c1ccccc1	none
CC1=C(OC(=O)c2ccc(Br)cc2)C(C)(C)C(c2ccccc2)OC1=O (centres undefined)	CYP2C19 inhib 98, CYP2C9 inh 97
Cc1cc(C)n2nc(SCc3ncc(-c4ccccc4)o3)nc2n1	CYP2C19 inhib 86
Cc1nccc2[nH]c(=O)c(C(=O)NC3CCCCC3C)cc12 (centres undefined)	none
CCSc1ncc(C#N)c(N)n1	none
CCOc1ccc(N(CC(=O)Nc2ccccc2C)S(=O)(=O)c2c(C)noc2C)cc1	CYP2C19 inhib 87
CCN1CCc2c(C#N)c(N3CCCCC3)nc(N3CCOCC3)c2C1	CYP2C9 inh 68
CCc1ccccc1SCc1noc(C(=O)NCC2CCCO2)c1C(=O)O (centres undefined)	none
Cc1nn(Cc2ccccc2)c(C)c1NC(=O)c1cc(-c2cccs2)on1	CYP2C9 inh 62.7
COCCn1c(SCC(=O)N2CCCc3ccccc32)nnc1-c1ccco1	none
COc1ccccc1CCNC(=O)CCn1c(=O)oc2ccccc21	CYP2C19 inhib 83
Cn1c(NCC(O)CO)nc2c1c(=O)n(Cc1ccc(Cl)c(Cl)c1)c(=O)n2C (centres undefined)	none
Cc1cc(Cl)ccc1OCC(=O)Nc1nc(-c2cccs2)cs1	CYP2C9 inh 55.6
O=C(NCCCN1CCCC1=O)c1ccc(OCc2ccccc2)cc1	PLAP act 2.1
Cc1ccc2[nH]c(=O)c(CN(CCO)C(=O)NCc3ccccc3)cc2c1	none
COc1cccc(NC(=O)c2cccnc2)c1	none
O=C(CSC1=NCCS1)N1CCCCCC1	CYP2C19 inhib 57
Cc1ccc(Nc2nc(C(=O)N3CCC(C(=O)N4CCN(C)CC4)CC3)cs2)cc1	CYP2C19 inhib 77
COc1ccc(Cl)cc1NC(=O)Nn1cnnc1	none
CCn1c2ccccc2c2cc(NC(C)=O)ccc21	CYP2C19 inhib 98.5
CC1CCCCN1S(=O)(=O)c1ccc(NC(=O)CSc2nnnn2C)cc1 (centres undefined)	none
CCN(CC)CCNC(=O)c1ccc(Cl)c(S(=O)(=O)Nc2ccccc2OC)c1	none
COc1ccc(OC)c(C2=NOC(C(=O)NCc3ccco3)C2)c1 (centres undefined)	CYP2C9 act 3.1
COc1ccc(Cc2nnc(-c3ccc(F)cc3)o2)cc1OC	none
CCn1c(C)c(C)c2cc(C(=O)Nc3cccc(Cl)c3)ccc21	CYP2C9 act 2.4
CCOc1ccccc1NC(=O)Cc1coc2cc(C)ccc12	CYP2C19 inhib 95, CYP2C9 inh 90
CC1=C(C)/C(=N\OS(=O)(=O)c2ccccc2)C=CC1=O	none
CSc1cccc(NC(=O)Nc2ccc(Cl)cc2)c1	none
CCOC(=O)COc1c(OC)cc(Cl)cc1C1Nc2ccccc2C(=O)N1c1cccc(C)c1 (centres undefined)	CYP2C19 inhib 95, CYP2C9 inh 95
Cc1cc(N=Cc2cc(Br)ccc2O)no1	none
CCOC(=O)C1CCCN(C(=O)c2c(-c3ccccc3Cl)noc2C)C1 (centres undefined)	CYP2C19 inhib 78.7, CYP2C9 inh 69.4
Cc1cc(NC(=O)c2noc3c2CCCC3)n(-c2ccccc2)n1	none
O=C(Nc1sc2c(c1C(=O)O)CCCCC2)c1ccco1	CYP2C9 inh 51
c1ccc2[nH]c(CN3CCCCCC3)nc2c1	CYP2C19 inhib 63.9
N#CC1=C(N)Oc2cc(O)ccc2C1c1ccncc1 (centres undefined)	CYP2C19 inhib 84, CYP2C9 inh 92
CN1/C(=C\C(=O)CN2C(=O)NC3(CCCCCC3)C2=O)C(C)(C)c2ccccc21	CYP2C19 inhib 88, CYP2C9 inh 79
O=C(CSc1nnc(-c2ccccc2)o1)N1CCc2ccccc2C1	none
CCCc1nnc(NC(=O)CNc2ccc(F)cc2)s1	none
COc1ccc(N2C(=O)C3CCCN3C2c2cccc(F)c2)cc1Cl (centres undefined)	none
c1coc(-c2nnc(SCc3cn4ccccc4n3)o2)c1	none
CC(C)C(OC(=O)c1ccco1)C(=O)NCc1ccccc1 (centres undefined)	none
CC(C)Cc1nc(N2CCN(C(=O)Cc3ccccc3)CC2)c(C#N)c2c1COC(C)(C)C2	none
O=C(Nc1ccccc1)c1ccc(NCCN2CCOCC2)c(S(=O)(=O)N2CCOCC2)c1	none
Cc1c(NC(=O)c2ccc(F)c(S(=O)(=O)N3CCOCC3)c2)c(=O)n(-c2ccccc2)n1C	none
O=C(CSc1nc2ccccc2c(=O)n1CC1CCCO1)NCC1CCCO1 (centres undefined)	none
CC1(C)CC(C(=O)Nc2nccs2)CCO1 (centres undefined)	none
O=C(Cn1cc2c(n1)CCCC2)N1CCCc2ccccc21	none
CCOC(=O)c1c(C)oc2c1c(C(c1ccncc1)N1CCOCC1)c(O)c1ccccc12 (centres undefined)	CYP2C19 inhib 98, CYP2C9 inh 97
COc1ccc(NS(=O)(=O)c2ccc(OC)c3ccccc23)cn1	CYP2C9 inh 85
Clc1cc(Sc2ccc(Br)cc2)nnc1-c1ccccc1	CYP2C19 inhib 54, CYP2C9 inh 68
O=c1c2ccccc2oc2nc(-c3ccco3)n(Cc3ccccc3)c(=O)c12	none
O=C(c1ccco1)N1CCN(C(=O)c2ccccc2OC(=O)C23CC4CC(CC(C4)C2)C3)CC1	CYP2C19 inhib 79, CYP2C9 inh 65
CC(C)COC(=O)c1ccc(NC(=O)C2C3CCC(C3)C2C(=O)O)cc1 (centres undefined)	none
c1ccc2sc(Cc3nnc4n3CCCCC4)nc2c1	none
CCn1c(C)csc1=NC(=O)c1ccccc1	none
COc1ccccc1NC(=O)CSc1nc2ccccc2c(=O)n1CCNC(C)=O	none
O=C(Nc1ccccc1Cl)ON=C1c2ccccc2-c2ccccc21	CYP2C9 inh 77.8
O=C(COC(=O)c1ccncc1)Nc1cccc(Cl)c1	CYP2C19 inhib 77.5, CYP2C9 inh 87.4
COc1ccc(-c2nnc(Nc3nc4c(OC)cccc4s3)o2)cc1	PLAP act 2.3
COc1ccc(OC)c(NC(=O)C2CCN(c3cc(-c4ccccc4)nc4ncnn34)CC2)c1	CYP2C19 inhib 52
CC1CN(C)C(c2ccccc2)C(C)C12NC(=O)NC2=O (centres undefined)	none
Cc1cc(C)n2nc(SCC(=O)N(C)c3ccccc3)nc2n1	none

Screens as filed in PubChem BioAssay.
